From PubChem BioAssay (Tox21)
“And” between values parts separate entries of the source, which are not always exact repeats. Identical values can stand only once. Results filed as inconclusive are left out. Some compounds were tested as several samples or in several runs, with calls that do not always agree. The source made the active and inactive calls. Calls come from the whole dose curve; as a rule, active = well fitted inhibition curve with a large enough effect in the repeat runs; inconclusive = weak or mixed curves; inactive = no such curve, though single readings can be large or run the other way.

molecular target: Cytochrome P450 2C9 (Homo sapiens) (UniProt P11712); test: Cytochrome P450 Family 2 Subfamily C Member 9 (CYP2C9) small molecule antagonists: luciferase reporter qHTS assay (AID 1671198); conditions: P450-Glo CYP2C9 enzyme assay, luciferin luminescence; series mostly up to 115 µM; activity change, negative = inhibition: at the top concentration; note: nearly all actives have a fitted effect of over 50% in size
In short: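 CYP2C9 activity was measured with a P450-Glo proluciferin substrate. Enzyme–substrate mix was held with compound for 10 min at room temperature, then NADPH regeneration solution was added for 1 h at 37C. Luciferin product was read as luminescence.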
% is set by controls: 0 for no effect and ±100 for the full control effect; potency is the fitted concentration of half-maximal effect.

Sequence of Cytochrome P450 2C9 (Homo sapiens) (P11712 whole entry, looked up): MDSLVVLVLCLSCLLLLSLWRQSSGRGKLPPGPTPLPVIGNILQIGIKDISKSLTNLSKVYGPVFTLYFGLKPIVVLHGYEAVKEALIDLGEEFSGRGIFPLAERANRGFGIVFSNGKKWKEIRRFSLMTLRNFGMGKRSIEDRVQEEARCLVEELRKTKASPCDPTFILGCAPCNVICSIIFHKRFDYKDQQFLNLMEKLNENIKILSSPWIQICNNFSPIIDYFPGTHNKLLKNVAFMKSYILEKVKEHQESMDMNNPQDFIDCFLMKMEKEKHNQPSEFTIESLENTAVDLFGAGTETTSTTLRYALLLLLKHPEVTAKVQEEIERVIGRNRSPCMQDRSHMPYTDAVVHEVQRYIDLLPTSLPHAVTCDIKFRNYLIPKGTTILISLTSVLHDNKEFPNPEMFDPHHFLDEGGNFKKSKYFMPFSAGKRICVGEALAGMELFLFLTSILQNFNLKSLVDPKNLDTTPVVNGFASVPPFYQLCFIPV

SMILES	Potency	activity change, negative = inhibition
C=C(C#N)C(=O)OCC	inactive and 63.3 µM (active)	–
OCC#CCO	–	-12.4% (inactive)
CN(C)c1cccc(O)c1	16.1 µM (active) and 12.6 µM (active)	–
O=[N+]([O-])c1cc(N(CCO)CCO)ccc1NCCO	35.5 µM (active) and 39.9 µM (active)	–
CCCCOCCOCCOC(=O)CCCCC(=O)OCCOCCOCCCC	11.3 µM (active) and 17.8 µM (active)	–
CCC(=O)O	inactive	–
CC1Cc2ccccc2N1NC(=O)c1ccc(Cl)c(S(N)(=O)=O)c1 (configuration not stated)	–	-17.7% [at 53 µM] (inactive)
CCCCCCCCCCC=CC1CC(=O)OC1=O (configuration not stated)	71.4 µM (active) and 39.9 µM (active)	–
CCOC(=O)[C@H](CCc1ccccc1)N[C@@H](C)C(=O)N1Cc2ccccc2C[C@H]1C(=O)O	8.02 µM (active) and 12.3 µM (active)	–
NC(=O)/N=N/C(N)=O	4 µM (active) and 3.99 µM (active)	–
CCCCCCCCCC(=O)O	74.8 µM (active)	–
Nc1c(S(=O)(=O)O)cc(Br)c2c1C(=O)c1ccccc1C2=O	16.3 µM (active) and 7.96 µM (active)	–
O=S(=O)(Oc1ccc(Cl)cc1Cl)c1ccccc1	40.6 µM (active) and 35.6 µM (active)	–
COC(=O)c1ccccc1O	–	-18.7% (inactive)
CCc1ccccc1O	35.4 µM (active)	–
CC#C[C@]1(O)CC[C@H]2[C@@H]3CCC4=CC(=O)CCC4=C3[C@@H](c3ccc(N(C)C)cc3)C[C@@]21C	2.24 µM (active) and 2.75 µM (active)	–
Nc1nc2ncc(CNc3ccc(C(=O)N[C@@H](CCC(=O)O)C(=O)O)cc3)nc2c(=O)[nH]1	inactive	–
